Reference: article PMC11006913
Numbering of substitutions follows the chain as printed.

Legend:
Test in all cases: PBM; 200 nM protein, PBS
Details in all cases: dsDNA, one strand shown
HOXB4 [1] = biological target: HOXB4 (Homo sapiens, UniProt P17483 148-234)
HOXA4 [2] = biological target: HOXA4 (Homo sapiens, UniProt Q00056 201-287, W262R)
HOXA7 [3] = biological target: HOXA7 (Homo sapiens, UniProt P31268 116-202)
HOXB6 [4] = biological target: HOXB6 (Homo sapiens, UniProt P17509 132-218, K202E)
Chain of HOXB6 (Homo sapiens, UniProt P17509 132-218, K202E) (P17509 132-218 K202E): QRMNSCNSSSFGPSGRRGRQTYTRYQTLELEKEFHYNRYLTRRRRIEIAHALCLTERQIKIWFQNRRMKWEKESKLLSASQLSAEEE

HOXA2 [5] = biological target: HOXA2 (Homo sapiens, UniProt O43364 129-215, R185T)
Chain of HOXA2 (Homo sapiens, UniProt O43364 129-215, R185T) (O43364 129-215 R185T): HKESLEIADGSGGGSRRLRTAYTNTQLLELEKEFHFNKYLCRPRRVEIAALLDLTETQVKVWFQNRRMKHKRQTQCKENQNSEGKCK

HOXA4 [6] = biological target: HOXA4 (Homo sapiens, UniProt Q00056 201-287, R217L)
Chain of HOXA4 (Homo sapiens, UniProt Q00056 201-287, R217L) (Q00056 201-287 R217L): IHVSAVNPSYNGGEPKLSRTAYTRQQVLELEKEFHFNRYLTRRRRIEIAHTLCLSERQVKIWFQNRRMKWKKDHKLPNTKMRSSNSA

HOXB4 [7] = biological target: HOXB4 (Homo sapiens, UniProt P17483 148-234, V174I)
Chain of HOXB4 (Homo sapiens, UniProt P17483 148-234, V174I) (P17483 148-234 V174I): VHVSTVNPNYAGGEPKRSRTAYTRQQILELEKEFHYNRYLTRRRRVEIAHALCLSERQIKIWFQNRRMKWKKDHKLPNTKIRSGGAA

HOXA2 [8] = biological target: HOXA2 (Homo sapiens, UniProt O43364 129-215, R185K)
Chain of HOXA2 (Homo sapiens, UniProt O43364 129-215, R185K) (O43364 129-215 R185K): as the sequence (O43364 129-215 R185T) above, with T57K counted along it

HOXA4 [9] = biological target: HOXA4 (Homo sapiens, UniProt Q00056 201-287)
Chain of HOXA4 (Homo sapiens, UniProt Q00056 201-287) (Q00056 201-287): as the sequence (Q00056 201-287 R217L) above, with L17R counted along it

VAX1 [10] = biological target: VAX1 (Homo sapiens, UniProt Q5SQQ9 86-172)
Chain of VAX1 (Homo sapiens, UniProt Q5SQQ9 86-172) (Q5SQQ9 86-172): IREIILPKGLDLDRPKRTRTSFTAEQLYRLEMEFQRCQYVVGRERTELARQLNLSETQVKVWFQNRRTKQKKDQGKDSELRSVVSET

VAX1 [11] = biological target: VAX1 (Homo sapiens, UniProt Q5SQQ9 86-172, T142I)
Chain of VAX1 (Homo sapiens, UniProt Q5SQQ9 86-172, T142I) (Q5SQQ9 86-172 T142I): as the sequence (Q5SQQ9 86-172) above, with T57I counted along it

HOXA2 [12] = biological target: HOXA2 (Homo sapiens, UniProt O43364 129-215, Y150S)
Chain of HOXA2 (Homo sapiens, UniProt O43364 129-215, Y150S) (O43364 129-215 Y150S): as the sequence (O43364 129-215 R185T) above, with Y22S, T57R counted along it

HOXA7 [13] = biological target: HOXA7 (Homo sapiens, UniProt P31268 116-202, W177C)
Chain of HOXA7 (Homo sapiens, UniProt P31268 116-202, W177C) (P31268 116-202 W177C): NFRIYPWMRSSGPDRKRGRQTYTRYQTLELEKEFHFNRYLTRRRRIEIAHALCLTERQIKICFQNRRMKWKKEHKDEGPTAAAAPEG

HOXA4 [14] = biological target: HOXA4 (Homo sapiens, UniProt Q00056 201-287, W262F)
Chain of HOXA4 (Homo sapiens, UniProt Q00056 201-287, W262F) (Q00056 201-287 W262F): as the sequence (Q00056 201-287 R217L) above, with L17R, W62F counted along it

HOXA2 [15] = biological target: HOXA2 (Homo sapiens, UniProt O43364 129-215)
Chain of HOXA2 (Homo sapiens, UniProt O43364 129-215) (O43364 129-215): as the sequence (O43364 129-215 R185T) above, with T57R counted along it

VAX1 [16] = biological target: VAX1 (Homo sapiens, UniProt Q5SQQ9 86-172, K157R)
Chain of VAX1 (Homo sapiens, UniProt Q5SQQ9 86-172, K157R) (Q5SQQ9 86-172 K157R): as the sequence (Q5SQQ9 86-172) above, with K72R counted along it

HOXB6 [17] = biological target: HOXB6 (Homo sapiens, UniProt P17509 132-218)
Chain of HOXB6 (Homo sapiens, UniProt P17509 132-218) (P17509 132-218): as the sequence (P17509 132-218 K202E) above, with E71K counted along it

NKX2-6 = biological target: T1, NKX2-6 (Homo sapiens, UniProt A6NCS4 118-204, R150C)
T1 sequence: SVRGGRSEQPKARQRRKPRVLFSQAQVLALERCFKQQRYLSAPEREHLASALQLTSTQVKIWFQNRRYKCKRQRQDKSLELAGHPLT

ALX3 [18] = biological target: ALX3 (Homo sapiens, UniProt O95076 139-225, N203Q)
Chain of ALX3 (Homo sapiens, UniProt O95076 139-225, N203Q) (O95076 139-225 N203Q): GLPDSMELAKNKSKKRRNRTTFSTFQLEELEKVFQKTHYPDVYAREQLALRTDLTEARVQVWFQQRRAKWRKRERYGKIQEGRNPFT

ALX3 [19] = biological target: ALX3 (Homo sapiens, UniProt O95076 139-225)
Chain of ALX3 (Homo sapiens, UniProt O95076 139-225) (O95076 139-225): as the sequence (O95076 139-225 N203Q) above, with Q65N counted along it

ALX3 [20] = biological target: ALX3 (Homo sapiens, UniProt O95076 139-225, L168Q)
Chain of ALX3 (Homo sapiens, UniProt O95076 139-225, L168Q) (O95076 139-225 L168Q): as the sequence (O95076 139-225 N203Q) above, with L30Q, Q65N counted along it

ALX3 [21] = biological target: ALX3 (Homo sapiens, UniProt O95076 139-225, L168V)
Chain of ALX3 (Homo sapiens, UniProt O95076 139-225, L168V) (O95076 139-225 L168V): as the sequence (O95076 139-225 N203Q) above, with L30V, Q65N counted along it

ALX3 [22] = biological target: ALX3 (Homo sapiens, UniProt O95076 139-225, N203S)
Chain of ALX3 (Homo sapiens, UniProt O95076 139-225, N203S) (O95076 139-225 N203S): as the sequence (O95076 139-225 N203Q) above, with Q65S counted along it

HOXC9 [23] = biological target: HOXC9 (Homo sapiens, UniProt P31274 178-260, K195R)
Chain of HOXC9 (Homo sapiens, UniProt P31274 178-260, K195R) (P31274 178-260 K195R): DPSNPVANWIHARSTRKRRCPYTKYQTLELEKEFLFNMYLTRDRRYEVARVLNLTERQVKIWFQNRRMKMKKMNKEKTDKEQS

HOXC9 [24] = biological target: HOXC9 (Homo sapiens, UniProt P31274 178-260)
Chain of HOXC9 (Homo sapiens, UniProt P31274 178-260) (P31274 178-260): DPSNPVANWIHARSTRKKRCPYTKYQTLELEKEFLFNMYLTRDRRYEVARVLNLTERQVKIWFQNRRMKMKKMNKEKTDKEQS

HOXC9 [25] = biological target: HOXC9 (Homo sapiens, UniProt P31274 178-260, R193K)
Chain of HOXC9 (Homo sapiens, UniProt P31274 178-260, R193K) (P31274 178-260 R193K): as the sequence (P31274 178-260) above, with R16K counted along it

HOXC9 [26] = biological target: HOXC9 (Homo sapiens, UniProt P31274 178-260, R222W)
Chain of HOXC9 (Homo sapiens, UniProt P31274 178-260, R222W) (P31274 178-260 R222W): as the sequence (P31274 178-260) above, with R45W counted along it

PAX4 [27] = biological target: T2, PAX4 (Homo sapiens, UniProt O43316 9-242, R200K)
T2 sequence: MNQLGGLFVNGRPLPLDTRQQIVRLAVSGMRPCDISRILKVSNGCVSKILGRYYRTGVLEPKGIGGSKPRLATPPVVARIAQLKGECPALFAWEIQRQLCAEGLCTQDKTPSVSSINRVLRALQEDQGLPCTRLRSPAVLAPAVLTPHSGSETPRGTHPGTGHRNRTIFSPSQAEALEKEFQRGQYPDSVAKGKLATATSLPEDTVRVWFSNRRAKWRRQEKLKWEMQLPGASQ

PAX4 [28] = biological target: T3, PAX4 (Homo sapiens, UniProt O43316 9-242)
T3 sequence: T2 sequence with K192R

PAX4 [29] = biological target: T4, PAX4 (Homo sapiens, UniProt O43316 9-242, R200Q)
T4 sequence: T2 sequence with K192Q

PAX4 [30] = biological target: T5, PAX4 (Homo sapiens, UniProt O43316 9-242, F177V)
T5 sequence: T2 sequence with F169V, K192R

PAX4 [31] = biological target: T6, PAX4 (Homo sapiens, UniProt O43316 9-242, F177Y)
T6 sequence: T2 sequence with F169Y, K192R

PAX4 [32] = biological target: T7, PAX4 (Homo sapiens, UniProt O43316 9-242, R227W)
T7 sequence: T2 sequence with K192R, R219W

Chain of HOXB4 (Homo sapiens, UniProt P17483 148-234) (P17483 148-234): as the sequence (P17483 148-234 V174I) above, with I27V counted along it
Chain of HOXA4 (Homo sapiens, UniProt Q00056 201-287, W262R) (Q00056 201-287 W262R): as the sequence (Q00056 201-287 R217L) above, with L17R, W62R counted along it
Chain of HOXA7 (Homo sapiens, UniProt P31268 116-202) (P31268 116-202): as the sequence (P31268 116-202 W177C) above, with C62W counted along it

With ATAATGAC the binding signal (HOXB4 [1]) was 12.9 upbm affinity estimate (log intensity, higher = more binding, comparable within an allelic series), the binding signal (HOXA4 [2]) was 10.4 upbm affinity estimate (log intensity, higher = more binding, comparable within an allelic series) and the binding signal (HOXA7 [3]) was 11.2 upbm affinity estimate (log intensity, higher = more binding, comparable within an allelic series). The binding signal (HOXB6 [4]) was 9.89 upbm affinity estimate (log intensity, higher = more binding, comparable within an allelic series), the binding signal (HOXA2 [5]) was 12.4 upbm affinity estimate (log intensity, higher = more binding, comparable within an allelic series) and the binding signal (HOXA4 [6]) was 12.1 upbm affinity estimate (log intensity, higher = more binding, comparable within an allelic series). For the same sequence, the binding signal (HOXB4 [7]) was 13.6 upbm affinity estimate (log intensity, higher = more binding, comparable within an allelic series), the binding signal (HOXA2 [8]) was 13.2 upbm affinity estimate (log intensity, higher = more binding, comparable within an allelic series) and the binding signal (HOXA4 [9]) was 13.7 upbm affinity estimate (log intensity, higher = more binding, comparable within an allelic series). The binding signal (VAX1 [10]) was 12.6 upbm affinity estimate (log intensity, higher = more binding, comparable within an allelic series), the binding signal (VAX1 [11]) was 12.5 upbm affinity estimate (log intensity, higher = more binding, comparable within an allelic series) and the binding signal (HOXA2 [12]) was 10.8 upbm affinity estimate (log intensity, higher = more binding, comparable within an allelic series). The binding signal (HOXA7 [13]) was 8.74 upbm affinity estimate (log intensity, higher = more binding, comparable within an allelic series), the binding signal (HOXA4 [14]) was 11.4 upbm affinity estimate (log intensity, higher = more binding, comparable within an allelic series) and the binding signal (HOXA2 [15]) was 12.4 upbm affinity estimate (log intensity, higher = more binding, comparable within an allelic series). For the same sequence, the binding signal (VAX1 [16]) was 12.3 upbm affinity estimate (log intensity, higher = more binding, comparable within an allelic series) and the binding signal (HOXB6 [17]) was 11.7 upbm affinity estimate (log intensity, higher = more binding, comparable within an allelic series).
For ACCGCCGG, the binding signal (HOXB4 [1]) was 7.71 upbm affinity estimate (log intensity, higher = more binding, comparable within an allelic series), the binding signal (HOXA4 [2]) was 9.74 upbm affinity estimate (log intensity, higher = more binding, comparable within an allelic series) and the binding signal (HOXA2 [5]) was 7.21 upbm affinity estimate (log intensity, higher = more binding, comparable within an allelic series). For the same sequence, the binding signal (HOXA4 [6]) was 9.58 upbm affinity estimate (log intensity, higher = more binding, comparable within an allelic series), the binding signal (HOXB4 [7]) was 7.62 upbm affinity estimate (log intensity, higher = more binding, comparable within an allelic series) and the binding signal (NKX2-6) was 9.49 upbm affinity estimate (log intensity, higher = more binding, comparable within an allelic series). For the same sequence, the binding signal (ALX3 [18]) was 7.72 upbm affinity estimate (log intensity, higher = more binding, comparable within an allelic series), the binding signal (HOXA2 [8]) was 10.2 upbm affinity estimate (log intensity, higher = more binding, comparable within an allelic series) and the binding signal (HOXA4 [9]) was 9.85 upbm affinity estimate (log intensity, higher = more binding, comparable within an allelic series). For the same sequence, the binding signal (ALX3 [19]) was 7.95 upbm affinity estimate (log intensity, higher = more binding, comparable within an allelic series), the binding signal (VAX1 [10]) was 7.52 upbm affinity estimate (log intensity, higher = more binding, comparable within an allelic series) and the binding signal (ALX3 [20]) was 7.7 upbm affinity estimate (log intensity, higher = more binding, comparable within an allelic series). For the same sequence, the binding signal (ALX3 [21]) was 7.65 upbm affinity estimate (log intensity, higher = more binding, comparable within an allelic series), the binding signal (VAX1 [11]) was 7.48 upbm affinity estimate (log intensity, higher = more binding, comparable within an allelic series) and the binding signal (HOXA2 [12]) was 10.4 upbm affinity estimate (log intensity, higher = more binding, comparable within an allelic series). For the same sequence, the binding signal (HOXA4 [14]) was 9.75 upbm affinity estimate (log intensity, higher = more binding, comparable within an allelic series), the binding signal (ALX3 [22]) was 7.69 upbm affinity estimate (log intensity, higher = more binding, comparable within an allelic series) and the binding signal (HOXA2 [15]) was 7.23 upbm affinity estimate (log intensity, higher = more binding, comparable within an allelic series). For the same sequence, the binding signal (VAX1 [16]) was 7.38 upbm affinity estimate (log intensity, higher = more binding, comparable within an allelic series).
In the case of TCCCAGGA, the binding signal (HOXB4 [1]) is reported as 7.82 upbm affinity estimate (log intensity, higher = more binding, comparable within an allelic series), the binding signal (HOXC9 [23]) is reported as 9.51 upbm affinity estimate (log intensity, higher = more binding, comparable within an allelic series) and the binding signal (HOXB4 [7]) is reported as 7.66 upbm affinity estimate (log intensity, higher = more binding, comparable within an allelic series). The binding signal (HOXC9 [24]) was 9.58 upbm affinity estimate (log intensity, higher = more binding, comparable within an allelic series), the binding signal (HOXC9 [25]) was 9.57 upbm affinity estimate (log intensity, higher = more binding, comparable within an allelic series) and the binding signal (VAX1 [10]) was 7.2 upbm affinity estimate (log intensity, higher = more binding, comparable within an allelic series). The binding signal (HOXC9 [26]) was 9.72 upbm affinity estimate (log intensity, higher = more binding, comparable within an allelic series), the binding signal (VAX1 [11]) was 7.36 upbm affinity estimate (log intensity, higher = more binding, comparable within an allelic series) and the binding signal (VAX1 [16]) was 7.24 upbm affinity estimate (log intensity, higher = more binding, comparable within an allelic series).
With CGGCGGTC the binding signal (HOXB4 [1]) was 7.42 upbm affinity estimate (log intensity, higher = more binding, comparable within an allelic series), the binding signal (HOXA4 [2]) was 9.72 upbm affinity estimate (log intensity, higher = more binding, comparable within an allelic series) and the binding signal (HOXA4 [6]) was 9.69 upbm affinity estimate (log intensity, higher = more binding, comparable within an allelic series). The binding signal (HOXB4 [7]) was 7.32 upbm affinity estimate (log intensity, higher = more binding, comparable within an allelic series), the binding signal (HOXA4 [9]) was 9.77 upbm affinity estimate (log intensity, higher = more binding, comparable within an allelic series) and the binding signal (HOXA4 [14]) was 9.76 upbm affinity estimate (log intensity, higher = more binding, comparable within an allelic series).
For ATATGATG, the binding signal (HOXB4 [1]) was 10 upbm affinity estimate (log intensity, higher = more binding, comparable within an allelic series) and the binding signal (HOXB4 [7]) was 10.1 upbm affinity estimate (log intensity, higher = more binding, comparable within an allelic series).
For GCTCCCCC, the binding signal (HOXB4 [1]) was 7.43 upbm affinity estimate (log intensity, higher = more binding, comparable within an allelic series) and the binding signal (HOXB4 [7]) was 7.43 upbm affinity estimate (log intensity, higher = more binding, comparable within an allelic series).
In the case of AATGGTCA, the binding signal (HOXB4 [1]) is reported as 10.4 upbm affinity estimate (log intensity, higher = more binding, comparable within an allelic series) and the binding signal (HOXB4 [7]) is reported as 10.5 upbm affinity estimate (log intensity, higher = more binding, comparable within an allelic series).
With CGCTGGCC the binding signal (HOXB4 [1]) was 7.45 upbm affinity estimate (log intensity, higher = more binding, comparable within an allelic series), the binding signal (PAX4 [27]) was 8.99 upbm affinity estimate (log intensity, higher = more binding, comparable within an allelic series) and the binding signal (PAX4 [28]) was 9.12 upbm affinity estimate (log intensity, higher = more binding, comparable within an allelic series). The binding signal (HOXB4 [7]) was 7.53 upbm affinity estimate (log intensity, higher = more binding, comparable within an allelic series), the binding signal (ALX3 [18]) was 7.62 upbm affinity estimate (log intensity, higher = more binding, comparable within an allelic series) and the binding signal (PAX4 [29]) was 9.12 upbm affinity estimate (log intensity, higher = more binding, comparable within an allelic series). For the same sequence, the binding signal (PAX4 [30]) was 9.1 upbm affinity estimate (log intensity, higher = more binding, comparable within an allelic series), the binding signal (ALX3 [19]) was 7.39 upbm affinity estimate (log intensity, higher = more binding, comparable within an allelic series) and the binding signal (PAX4 [31]) was 9.14 upbm affinity estimate (log intensity, higher = more binding, comparable within an allelic series). The binding signal (ALX3 [20]) was 7.58 upbm affinity estimate (log intensity, higher = more binding, comparable within an allelic series), the binding signal (ALX3 [21]) was 7.61 upbm affinity estimate (log intensity, higher = more binding, comparable within an allelic series) and the binding signal (PAX4 [32]) was 9.18 upbm affinity estimate (log intensity, higher = more binding, comparable within an allelic series). The binding signal (ALX3 [22]) was 7.65 upbm affinity estimate (log intensity, higher = more binding, comparable within an allelic series).
